Drawing on PubChem BioAssay AID2330 (Broad Institute, 2010), this text covers inhibition for 69 molecules.

Out of some 37,000 compounds screened, about 2,800 (7.6%) were called active. About 1% were inconclusive and are not listed. The entries come from a sample that favours actives as a whole. Values without a mark were called inactive. Rule as the data show it: active = inhibition above about 80%; inconclusive = no clear call, values can overlap the other calls; inactive = below that.

The test is described as follows: NOMO-1 AML cell viability reduction, primary screen, STK33 inhibitor project, CellTiter-Glo luminescence (AID 2330). The following applies: NOMO-1 AML viability, 72 h, stronger effect = higher value, concentration not given here. In general terms: In ATP-based viability assays light output follows the ATP content of the culture.
Usually inhibition stands for the drop in the measured response relative to a control, in per cent. Turning to `CC(=O)Oc1ccc(N(C(C)=O)S(=O)(=O)c2ccc(Cl)cc2)cc1`, the inhibition is 42.4%.

Turning to `C[C@H](CO)N1C[C@H](C)[C@@H](CN(C)Cc2ccc(C(=O)Nc3ccccc3N)cc2)Oc2c(NC(=O)c3ccc(-c4nccs4)cc3)cccc2C1=O`, the inhibition was 138% (active).

In the case of `C[C@@H]1CN([C@@H](C)CO)C(=O)c2cc(NC(=O)C3CCCCC3)ccc2O[C@@H]1CN(C)S(=O)(=O)c1ccc(F)cc1`, the inhibition is -1.45%.

With `C[C@H]1CN([C@@H](C)CO)C(=O)c2cccc(NC(=O)Nc3ccccc3)c2O[C@H]1CN(C)Cc1ccc(Oc2ccccc2)cc1`, the inhibition was 18.8%.

On to `Cc1ccc(S(=O)(=O)Nc2ccc3c(c2)CC(=O)N([C@@H](C)CO)C[C@H](C)[C@H](CN(C)Cc2ccccc2)O3)cc1`, for which the inhibition was 26%.

As to `Cc1noc(C)c1NC(=O)Nc1ccc2c(c1)C(=O)N([C@H](C)CO)C[C@H](C)[C@@H](CN(C)Cc1ccc3c(c1)OCO3)OCCCC[C@@H](C)O2`, the inhibition is 0.0539%.

As for `COC(=O)c1ccc(NC(=O)CN(c2ccc(C)c(Cl)c2)S(C)(=O)=O)cc1`, the inhibition is -3.13%.

Consider `CC(C)NC(=O)N(C)C[C@H]1Oc2ccc(NC(=O)Cn3cnnn3)cc2CC(=O)N([C@H](C)CO)C[C@H]1C`, for which the inhibition is 36.1%.

Regarding `COc1ccc(S(=O)(=O)Nc2ccc3c(c2)CC(=O)N([C@H](C)CO)C[C@H](C)[C@H](CN(C)Cc2ccc(C(F)(F)F)cc2)O3)cc1`, the inhibition is 125% (active).

In the case of `Oc1cc(O)c2c(c1)OC(c1ccc(O)c(O)c1)C(O)C2` (centres undefined), the inhibition is 6.96%.

Turning to `COc1cc(O[C@@H]2O[C@H](CO[C@H]3OC[C@](O)(COC(=O)c4ccc(O)c(OC)c4)[C@H]3O)[C@@H](O)[C@H](O)[C@H]2O)ccc1O`, the inhibition is 120% (active).

Turning to `CN1C(=O)C(O)(CC(=O)c2ccco2)c2cc([N+](=O)[O-])ccc21` (centres undefined), the inhibition is 36.2%.

As to `C[C@H](CO)N1C[C@H](C)[C@H](CN(C)Cc2ccc3c(c2)OCO3)Oc2c(NC(=O)NC3CCCCC3)cccc2C1=O`, the inhibition is 42.4%.

With `CN1C(=O)CC(c2ccccc2)C1=O` (centres undefined), the inhibition is 14.7%.

In the case of `OC(c1nc2ccccc2[nH]1)C(O)C(O)C(O)c1nc2ccccc2[nH]1` (centres undefined), the inhibition was -2.04%.

`COc1ccc(OC)c(NC(=O)CSc2nc(-c3ccccc3)cc(=O)[nH]2)c1`: the inhibition was 5.5%.

For the molecule `C[C@H](CO)N1C[C@H](C)[C@@H](CN(C)Cc2ccc(Cl)c(Cl)c2)Oc2c(NC(=O)Nc3ccccc3)cccc2C1=O`, the inhibition is 59.3%.

With `O=C(Nc1ccccc1)Nc1ccc(C2SCCS2)cc1`, the inhibition is 89.9% (active).

As for `C[C@@H]1CN([C@@H](C)CO)C(=O)c2cc(NS(C)(=O)=O)ccc2O[C@H]1CN(C)C(=O)Nc1ccc(F)cc1`, the inhibition is 37.9%.

For `Cc1ccc(S(=O)(=O)N(C)C[C@@H]2Oc3c(NC(=O)C4CCCCC4)cccc3C(=O)N([C@H](C)CO)C[C@H]2C)cc1`, the inhibition was 16.1%.

Regarding `C[C@H](CO)N1C[C@H](C)[C@H](CN(C)S(=O)(=O)c2ccc(Cl)cc2)Oc2c(NS(C)(=O)=O)cccc2C1=O`, the inhibition was 9.14%.

For `CC(C)(C)c1ccc(Cn2c(=N)n(CC(=O)O)c3ccccc32)cc1`, the inhibition was 31%.

Turning to `COC(=O)c1c(-c2cccnc2)csc1NC(=O)c1cc(-c2ccc(C)o2)nc2ccccc12`, the inhibition is 86.9% (active).

For the molecule `COc1cc(OC)cc(C2C(C#N)=C(N)OC(N)=C2C#N)c1`, the inhibition is 38.6%.

Turning to `O=C(CSc1nnc(-c2cccs2)n1-c1ccccc1Cl)Nc1cccc(C(=O)O)c1`, the inhibition is -8.58%.

With `C[C@@H]1CN([C@H](C)CO)C(=O)Cc2cc(NC(=O)c3ccncc3)ccc2O[C@@H]1CN(C)Cc1ccncc1`, the inhibition is -19.5%.

Turning to `Cc1nnc(SCC(=O)N2CCc3ccccc32)n1-c1ccccc1`, the inhibition was 10%.

On to `C[C@@H]1CN([C@H](C)CO)C(=O)Cc2cc(NC(=O)Cn3cnnn3)ccc2O[C@H]1CN(C)Cc1ccc(C(F)(F)F)cc1`, for which the inhibition is -4.05%.

Take `COc1ccc(CN(C)C[C@H]2Oc3c(NC(=O)C4CCCCC4)cccc3C(=O)N([C@@H](C)CO)C[C@@H]2C)cc1`: the inhibition is 15.7%.

Turning to `Cc1cc(Cl)ccc1NC(=O)CN(c1ccc(Cl)c(Cl)c1)S(C)(=O)=O`, the inhibition was 16%.

For `COc1ccc(NC(=O)Nc2ccc3c(c2)C(=O)N([C@H](C)CO)C[C@H](C)[C@@H](CN(C)C(=O)NC2CCCCC2)OCCCC[C@@H](C)O3)cc1`, the inhibition is -9.45%.

`C[C@H](CO)N1C[C@H](C)[C@H](CN(C)S(C)(=O)=O)Oc2ccc(NC(=O)c3ccncc3)cc2CC1=O`: the inhibition is -14.9%.

Consider `C[C@@H]1CN([C@@H](C)CO)C(=O)c2cc(NS(=O)(=O)c3ccccc3)ccc2O[C@H]1CN(C)CC1CC1`, for which the inhibition is -13.4%.

Turning to `C[C@@H]1CN([C@H](C)CO)C(=O)Cc2cc(NC(=O)c3ccncc3)ccc2O[C@H]1CN(C)Cc1ccc(-c2ccccc2)cc1`, the inhibition is 111% (active).

As to `O=C(Nc1ccc(Cl)cc1C(=O)NCc1ccco1)c1ccco1`, the inhibition was 31.2%.

With `Cc1noc(C)c1NC(=O)Nc1ccc2c(c1)CC(=O)N([C@H](C)CO)C[C@@H](C)[C@@H](CN(C)Cc1ccc(C(F)(F)F)cc1)O2`, the inhibition was 25.7%.

Turning to `Cc1ccc(S(=O)(=O)Nc2ccc3c(c2)C(=O)N([C@@H](C)CO)C[C@H](C)[C@@H](CN(C)Cc2ccc4c(c2)OCO4)O3)cc1`, the inhibition was 24.6%.

As for `C[C@@H]1CN([C@@H](C)CO)C(=O)c2cc(NC(=O)Nc3ccc4c(c3)OCO4)ccc2O[C@@H]1CN(C)Cc1ccc(Oc2ccccc2)cc1`, the inhibition is 66%.

For the molecule `COC(=O)c1cc(OC)c(OC)cc1NC(=O)c1cc(-c2ccc(C)o2)nc2ccccc12`, the inhibition is 92.8% (active).

Regarding `CCN1CCN(C(=O)N[C@@H](C(=O)N[C@@H]2C(=O)N3C(C(=O)O)=C(CSc4nnnn4C)CS[C@H]23)c2ccc(O)cc2)C(=O)C1=O`, the inhibition was 16.9%.

Take `Cc1c(C(=O)N2CCOCC2)[nH]c2ccc(OCc3ccccc3)cc12`: the inhibition was 34.1%.

In the case of `C[C@@H]1CN([C@@H](C)CO)C(=O)c2cc(NC(=O)Nc3cccc4ccccc34)ccc2O[C@@H]1CN(C)C(=O)Nc1cccc2ccccc12`, the inhibition was 76.6%.

For `Cn1nc(CC(=O)Nc2ccc3c(c2)oc2ccccc23)c2ccccc2c1=O`, the inhibition is 37.5%.

For `CC[C@H]1CN2CCc3cc(OC)c(OC)cc3[C@@H]2C[C@@H]1C[C@H]1NCCc2cc(OC)c(OC)cc21`, the inhibition was 144% (active).

As to `COC(=O)c1ccc(NCc2cc(O)ccc2O)cc1`, the inhibition is 96.2% (active).

Regarding `O=C(CSc1nnc2c(n1)[nH]c1ccccc12)Nc1cccc(C(F)(F)F)c1`, the inhibition was 112% (active).

`COc1ccc(CN(C)C[C@H]2Oc3c(NC(=O)Nc4ccccc4)cccc3C(=O)N([C@@H](C)CO)C[C@@H]2C)cc1`: the inhibition is 56.6%.

For `COC(=O)Nc1nc2ccc(Sc3ccccc3)cc2[nH]1`, the inhibition is 114% (active).

In the case of `CN(C)c1nc(SCCO)nc(N(C)C)n1`, the inhibition was 33.8%.

As to `Cn1c(Cc2csc(N)n2)nnc1SC/C=C/c1ccccc1`, the inhibition is 23.5%.

Consider `O=S(=O)(c1ccc(Cl)cc1)c1nc(-c2ccccc2F)oc1NCCN1CCOCC1`, for which the inhibition was 16.2%.

Take `COc1ccc(NC(=S)NCc2cc(C)n(C)n2)cc1OC`: the inhibition is 6.06%.

For `COC(=O)C1=C(C)Nc2c(c(=O)n(C)c(=O)n2C)C1c1cccc(OCc2ccccc2)c1` (centres undefined), the inhibition was 7.28%.

Consider `O=C(c1ccc(Cl)cc1)n1c(=O)oc2cc(Cl)ccc21`, for which the inhibition was 132% (active).

As to `CC(C)NC(=O)Nc1cccc2c1O[C@H](CN(C)S(=O)(=O)c1cccs1)[C@@H](C)CN([C@H](C)CO)C2=O`, the inhibition is -9.32%.

`CN1CCN(CC(=O)Nc2sc3c(c2C#N)CCC(C(C)(C)C)C3)CC1` (centres undefined): the inhibition was 115% (active).

With `C[C@H]1CN([C@@H](C)CO)C(=O)c2cc(NC(=O)CCN3CCOCC3)ccc2O[C@@H]1CN(C)C(=O)Nc1ccc(C(F)(F)F)cc1`, the inhibition was 22.5%.

`C[C@@H]1CN([C@@H](C)CO)C(=O)c2cc(NC(=O)Nc3cccc4ccccc34)ccc2O[C@H]1CN(C)Cc1ccc(Cl)c(Cl)c1`: the inhibition was 94% (active).

For the molecule `O=C(CSc1nccc(=O)[nH]1)Nc1ccc([N+](=O)[O-])cc1`, the inhibition is 11.7%.

In the case of `C[C@@H]1CN([C@@H](C)CO)C(=O)Cc2cc(NC(=O)Nc3cccc4ccccc34)ccc2O[C@@H]1CN(C)CC1CCCCC1`, the inhibition was 117% (active).

With `Cc1cccc(NC(=O)CSc2nnc(-c3ccccc3)n2C2CCCCC2)c1C`, the inhibition was 22.3%.

In the case of `Cc1nnc(SCC(=O)Nc2cc(Cl)ccc2C)s1`, the inhibition is 22.1%.

Consider `CC(C)NC(=O)Nc1cccc2c1O[C@H](CN(C)CC1CCCCC1)[C@H](C)CN([C@H](C)CO)C2=O`, for which the inhibition is 7.14%.

With `C[C@@H]1CCCCO[C@@H](CN(C)C)[C@@H](C)CN([C@H](C)CO)C(=O)c2cc(NC(=O)c3ccncc3)ccc2O1`, the inhibition is 17.5%.

Take `CCc1cc(C(=O)OC)c(NC(=S)Nc2ccc(OC)cc2[N+](=O)[O-])s1`: the inhibition is 22.2%.

As to `Cc1ccc([N+](=O)[O-])cc1N(CC(=O)Nc1ccc(Cl)c(C(F)(F)F)c1)S(C)(=O)=O`, the inhibition was 67.2%.

As for `CC(C)NC(=O)N(C)C[C@H]1Oc2c(NS(=O)(=O)c3cccs3)cccc2C(=O)N([C@H](C)CO)C[C@H]1C`, the inhibition is -11.8%.

As for `C[C@H]1CN([C@@H](C)CO)C(=O)c2cc(NC(=O)Nc3ccccc3)ccc2O[C@H]1CN(C)S(C)(=O)=O`, the inhibition is 15.5%.

For `CC(Sc1nc2ccccc2[nH]1)c1nc2ccccc2[nH]1` (centres undefined), the inhibition is 4.08%.
